Assay [1] addresses Peroxisome proliferator-activated receptor gamma (Homo sapiens) (UniProt P37231). Put plainly: OT_PPARg_PPARgSRC1_1440: Odyssey Thera (OT) 24-hour Protein-Complementation Assay for Peroxisome Proliferator-activated Receptor Gamma/ SRC-1 Co-activator (AID 2283388).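 Also: nuclear to cytoplasmic ratio of reconstituted Venus YFP fluorescence in fixed imaged cells.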 The procedure, abridged: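 Readout: nuclear-to-cytoplasmic 488 nm fluorescence ratio, ≥350 cells per image, 8 images per well, after 24 h compound exposure of HEK293T expressing PPARg/SRC-1 split-YFP fusions. Activity fitted in positive direction against DMSO.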

The nature of assay [2]: ATG_XTT_Cytotoxicity: Cytotoxicity Assessment in the Attagene TRANS-FACTORIAL HepG2 Assay (AID 2283584).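 As to AC50: cells exposed to compound for 24 h before reading; active means loss of viability signal versus DMSO baseline.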 The procedure, abridged: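 XTT readout of cell number in transfected HepG2 cells, 24 h post-dosing; DMSO serves as negative control and baseline, with activity taken as loss of viability signal.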
The nature of assay [3]: TOX21_p53_BLA_p2_viability: Viability Assessment in the Tox21 HCT-116 p53 Agonism Beta-lactamase Assay, Phase 2 (AID 2283591).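 Also: compound exposure lasted 16 h at 37 °C; actives lower the ATP signal meaning cytotoxicity.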 The procedure, abridged: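 HCT-116 p53-bla cells (4000/well) rested 5 h at 37C, then received compounds in DMSO (217-fold dilution) for 16 h at 37C, 5% CO2. After the CCF4 read, CellTiter-Glo was added; ATP luminescence was read after 30 min at room temperature.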

Assay [4] has as its target Cellular tumor antigen p53 (Homo sapiens) (UniProt P04637). In words: TOX21_p53_BLA_p3_ratio: Tox21 HCT-116 p53 Agonism Beta-lactamase Assay, Ratio, Phase 3 (AID 2283596). The method in brief:
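HCT116 p53-bla cells (4000/well) given compound in DMSO (217-fold dilution) after 5 h, incubated 16 h at 37C. CCF4-AM substrate 2 h at room temperature; 460/530 nm emission ratio, gain fitted against DMSO.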

The target is the same in assay [5]. Put plainly: TOX21_p53_BLA_p5_ratio: Tox21 HCT-116 p53 Agonism Beta-lactamase Assay, Ratio, Phase 5 (AID 2283599). The procedure, abridged:
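HCT-116 cells carrying a p53-inducible beta-lactamase reporter were seeded at 4000 cells/well and dosed after 5 h with compound in DMSO (217-fold dilution). After 16 h at 37C, CCF4-AM substrate was added for 2 h, and the 460/530 nm emission ratio was scored as gain-of-signal versus DMSO.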

Assay [6] shares this target. In words: TOX21_p53_BLA_p4_ratio: Tox21 HCT-116 p53 Agonism Beta-lactamase Assay, Ratio, Phase 4 (AID 2283601). The procedure, abridged:
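HCT116 cells carrying an inducible beta-lactamase reporter were plated at 4000 cells/well, rested 5 h, then exposed to compounds in DMSO (217-fold dilution) for 16 h at 37C. CCF4-AM substrate was loaded 2 h at room temperature; 460/530 nm emission ratio scored gain-of-signal versus DMSO.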

The target is the same in assay [7]. Put plainly: TOX21_p53_BLA_p2_ratio: Tox21 HCT-116 p53 Agonism Beta-lactamase Assay, Ratio, Phase 2 (AID 2283592). The method in brief: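 In this cell-based reporter format, HCT116 cells were dosed with chemicals delivered from DMSO by 217-fold dilution and incubated 16 h at 37C. Emission at 460 and 530 nm after 2 h CCF4-AM loading provided the ratio, fitted upward versus DMSO.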

Assay [8] is described as follows: TOX21_p53_BLA_p5_viability: Viability Assessment in the Tox21 HCT-116 p53 Agonism Beta-lactamase Assay, Phase 5 (AID 2283600). The method in brief: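 Compounds, pinned from DMSO at 217-fold dilution, were left on the cells for 16 h. The viability endpoint was ATP content measured by CellTiter-Glo luminescence, where falling signal reflects cytotoxicity.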
A short description of assay [9]: CEETOX_H295R_11DCORT: CeeTox H295R High-throughput Steroidogenesis Assay for 11-Deoxycortisol (11DCORT) (AID 2283432; active = hit-call score of the fitted dose curve at least 0.9, where 1 is the maximum; inactive = score below 0.9;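 as to AC50: 11-deoxycortisol secreted into the medium measured by LC-MS/MS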). The settings on record: actives raise or lower the signal. The procedure, abridged: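 Human adrenal H295R cells were prestimulated with 10 uM forskolin for 48 h, then exposed to test chemical (0.1% DMSO final) for 48 h. Medium 11-deoxycortisol was quantified by MTBE extraction and HPLC-MS/MS; bidirectional fitting relative to DMSO.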

The nature of assay [10]: CEETOX_H295R_OHPREG: CeeTox H295R High-throughput Steroidogenesis Assay for OH-Pregnenolone (OHPREG) (AID 2283434; active = hit-call score of the fitted dose curve at least 0.9, where 1 is the maximum; inactive = score below 0.9). The settings on record: actives raise or lower the signal. The method in brief:
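Human adrenal H295R cells were prestimulated 48 h with 10 uM forskolin, then exposed 48 h to chemical in 0.1% DMSO. Medium 17alpha-hydroxypregnenolone was quantified by HPLC-MS/MS after MTBE extraction; bidirectional fitting versus DMSO baseline.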

The nature of assay [11]: CEETOX_H295R_ANDR: CeeTox H295R High-throughput Steroidogenesis Assay for Androstenedione (ANDR) (AID 2283436; active = hit-call score of the fitted dose curve at least 0.9, where 1 is the maximum; inactive = score below 0.9). Particulars: actives raise or lower the signal. The method in brief:
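H295R human adrenal cells (passages ≤10) were exposed to test chemicals for 48 h; androstenedione in medium was MTBE-extracted and quantified by HPLC-MS/MS against a 7-point standard curve. Bidirectional fitting used DMSO as baseline.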

A short description of assay [12]: CEETOX_H295R_CORTIC: CeeTox H295R High-throughput Steroidogenesis Assay for Corticosterone (CORTIC) (AID 2283437; active = hit-call score of the fitted dose curve at least 0.9, where 1 is the maximum; inactive = score below 0.9;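 also: corticosterone secreted into medium quantified by mass spectrometry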). The settings on record: actives raise or lower the signal. The method in brief:
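H295R cells were prestimulated 48 h with 10 uM forskolin, then exposed 48 h to test chemical in 0.1% DMSO. Medium corticosterone was MTBE-extracted and quantified by HPLC-MS/MS; bidirectional fit versus DMSO baseline.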

Assay [13] is described as follows: CEETOX_H295R_CORTISOL: CeeTox H295R High-throughput Steroidogenesis Assay for Cortisol (AID 2283438; active = hit-call score of the fitted dose curve at least 0.9, where 1 is the maximum; inactive = score below 0.9;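 also: cortisol secreted into medium quantified by LC-MS/MS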). The settings on record: actives raise or lower the signal. The procedure, abridged:
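Forskolin 10 uM 48 h prestim → test cmpd in DMSO (0.1% final) 48 h → medium MTBE-extracted → LC-MS/MS cortisol vs 7-pt std curve. Gain/loss of signal fitted vs DMSO. MTT viability in same wells.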

Assay [14] in a line: CEETOX_H295R_DOC: CeeTox H295R High-throughput Steroidogenesis Assay for DOC (AID 2283439; active = hit-call score of the fitted dose curve at least 0.9, where 1 is the maximum; inactive = score below 0.9). The settings on record: actives raise or lower the signal. The method in brief: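 Readout: 11-deoxycorticosterone in culture medium by reverse-phase C18 HPLC with ESI+ tandem MS after MTBE extraction. Cells: H295R, forskolin-primed (10 uM, 48 h), chemical-treated 48 h; DMSO 0.1% final. Activity fitted bidirectionally versus DMSO.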

The nature of assay [15]: CEETOX_H295R_ESTRADIOL: CeeTox H295R High-throughput Steroidogenesis Assay for Estradiol (AID 2283440; active = hit-call score of the fitted dose curve at least 0.9, where 1 is the maximum; inactive = score below 0.9;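 also: estradiol secreted into medium quantified by LC-MS/MS after dansyl derivatisation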). The settings on record: actives raise or lower the signal. The method in brief:
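H295R, 48 h forskolin (10 uM) prestim → 48 h compound, 0.1% DMSO final. Estradiol in medium: MTBE extraction, dansyl chloride derivatization, LC-MS/MS. Fit bidirectional vs DMSO baseline; MTT viability in same wells.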

The nature of assay [16]: CEETOX_H295R_ESTRONE: CeeTox H295R High-throughput Steroidogenesis Assay for Estrone (AID 2283441; active = hit-call score of the fitted dose curve at least 0.9, where 1 is the maximum; inactive = score below 0.9;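 also: estrone secreted into medium measured by LC-MS/MS after dansyl derivatization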). The settings on record: actives raise or lower the signal. The method in brief:
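H295R cells prestimulated 48 h with 10 uM forskolin, then exposed 48 h to chemicals in 0.1% DMSO final; estrone in medium extracted with MTBE, dansyl-derivatized, quantified by HPLC-MS/MS; bidirectional fitting versus DMSO, viability by MTT.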

The nature of assay [17]: CEETOX_H295R_TESTO: CeeTox H295R High-throughput Steroidogenesis Assay for Testosterone (TESTO) (AID 2283457; active = hit-call score of the fitted dose curve at least 0.9, where 1 is the maximum; inactive = score below 0.9;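 as to AC50: cells exposed to chemicals for 48 h before medium collection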). Particulars: actives raise or lower the signal. The method in brief: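 Readout: testosterone quantified by HPLC-MS/MS (C18, ESI positive) after MTBE liquid-liquid extraction of culture medium. Cells were H295R, 48 h chemical exposure per OECD 456 with modifications. Gain or loss of signal fitted relative to DMSO.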

Assay [18] is described as follows: TOX21_p53_BLA_p4_viability: Viability Assessment in the Tox21 HCT-116 p53 Agonism Beta-lactamase Assay, Phase 4 (AID 2283597).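 Also: hits lower the luminescence signal meaning cytotoxicity.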 The procedure, abridged: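 We seeded HCT116 p53 reporter cells at 4000/well and waited 5 h. We then added compounds in DMSO at a 217-fold dilution and incubated for 16 h. Viability was read as CellTiter-Glo luminescence after 30 min at RT.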

Assay [19] is described as follows: TOX21_p53_BLA_p3_viability: Viability Assessment in the Tox21 HCT-116 p53 Agonism Beta-lactamase Assay, Phase 3 (AID 2283593).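 Also: cells exposed to compound for 16 h before reading.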 The method in brief:
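HCT-116 cells (4000/well) rested 5 h at 37C, then got DMSO compounds by pin tool (217-fold dilution) for 16 h at 37C, 5% CO2. After the bla read, CellTiter-Glo was added and luminescence read at 30 min, room temperature.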

The nature of assay [20]: CCTE_Simmons_CellTiterGLO_HEK293T: Viability Assessment in CCTE's Assays for Thyroperoxidase (TPO) Inhibition, Simmons Lab (AID 2283665).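 Also: cells exposed to compound for 24 h before readout; actives reduce ATP signal below DMSO vehicle meaning cytotoxicity.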 The procedure, abridged: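 HEK293T, 10 000 cells/well, DMEM + 1% FBS; 8-pt titration 5 nM–87.5 uM [final], 0.5% DMSO; 24 hr, 37C, 5% CO2; CellTiter-Glo luminescence; n=3 biological replicates.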
In general terms: Cellular ATP, detected with luciferase, serves as a proxy for viable cell number.

Each structure is given as a SMILES string. Results filed as inconclusive are left out. Activity calls are given as the source filed them. The calls were made as follows, unless noted: active = hit-call score of the fitted dose curve at least 0.9, where 1 is the maximum; inconclusive = response in the unintended direction; inactive = score below 0.9.

For 14 compounds, outcome and AC50 results are on record in PubChem BioAssay (EPA / NIEHS).

Peroxisome proliferator-activated receptor gamma (Homo sapiens), sequence (P37231 whole entry, looked up, the tested form may be a part): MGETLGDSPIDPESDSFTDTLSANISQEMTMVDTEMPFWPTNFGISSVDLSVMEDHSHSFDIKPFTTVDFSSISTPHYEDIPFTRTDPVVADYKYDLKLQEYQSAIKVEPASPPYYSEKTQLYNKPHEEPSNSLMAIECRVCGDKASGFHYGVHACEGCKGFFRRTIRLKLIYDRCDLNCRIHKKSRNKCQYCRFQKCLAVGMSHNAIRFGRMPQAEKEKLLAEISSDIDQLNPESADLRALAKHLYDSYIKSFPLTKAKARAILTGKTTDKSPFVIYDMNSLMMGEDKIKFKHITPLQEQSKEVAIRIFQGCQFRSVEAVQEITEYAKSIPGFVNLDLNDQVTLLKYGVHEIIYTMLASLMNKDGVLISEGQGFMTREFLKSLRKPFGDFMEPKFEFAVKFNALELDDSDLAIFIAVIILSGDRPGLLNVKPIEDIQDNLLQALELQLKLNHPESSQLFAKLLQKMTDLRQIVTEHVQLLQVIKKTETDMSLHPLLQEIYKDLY
Cellular tumor antigen p53 (Homo sapiens), sequence (P04637 whole entry, looked up): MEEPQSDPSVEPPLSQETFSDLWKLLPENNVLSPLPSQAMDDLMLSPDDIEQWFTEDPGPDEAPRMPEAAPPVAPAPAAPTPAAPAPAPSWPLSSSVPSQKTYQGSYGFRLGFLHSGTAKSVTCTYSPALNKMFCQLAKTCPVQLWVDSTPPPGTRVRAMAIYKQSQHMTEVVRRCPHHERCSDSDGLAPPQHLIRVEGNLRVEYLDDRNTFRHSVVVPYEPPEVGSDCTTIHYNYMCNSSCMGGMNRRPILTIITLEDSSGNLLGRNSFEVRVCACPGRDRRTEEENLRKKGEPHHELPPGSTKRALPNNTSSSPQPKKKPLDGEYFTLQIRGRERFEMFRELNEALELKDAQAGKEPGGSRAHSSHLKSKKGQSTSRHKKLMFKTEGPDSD

For the compound `CCCCCc1ccc(Cl)cc1`, the result in assay [1], in [2], in assay [3], in assay [4], in [5] and in [6] was inactive.

As for `CCOC(=O)CC`, the compound was classed as inactive in assay [1], in [2], in [3], in assay [7], in [5] and in assay [8]. In addition, the outcome in [6] was inactive.

Take `COCc1c(C(C)C)nc(C(C)C)c(/C=C/[C@@H](O)C[C@@H](O)CC(=O)O)c1-c1ccc(F)cc1`: the AC50 (commonly the concentration at which the activity in the assay is half-maximal) in [9] was 0.0173 µM (active); in assay [10] it was 0.00141 µM (active); in assay [11], 0.0224 µM (active); in [12], 0.0139 µM (active); in [14], 0.0107 µM (active); in [17], 0.0187 µM (active). Besides, the outcome in assay [13], in assay [15], in [16], in assay [2], in assay [3] and in assay [7] was inactive. Moreover, the result in assay [4], in assay [18], in assay [5], in assay [8] and in assay [6] was inactive.

Consider `CCN(CCC#N)c1ccc(N=Nc2c(Cl)cc([N+](=O)[O-])cc2Cl)cc1`, for which the compound was called inactive in assay [1], in assay [2], in assay [7], in assay [19], in [4] and in assay [18]. Moreover, the result in assay [5], in assay [8] and in assay [6] was inactive. Also, the AC50 in assay [20] is 41.8 µM (active).

Consider `CO[Si](OC)(OC)c1ccccc1`, for which the outcome in assay [1], in assay [7], in [18] and in [6] was inactive.

Consider `CC(C)=CCC[C@H](C)CCO`, for which the result in assay [1], in assay [2], in assay [7], in assay [19], in assay [4] and in assay [18] was inactive.

Consider `Cc1cc(C)c(C)cc1C`, for which the outcome in assay [1], in assay [7], in [4], in assay [5], in assay [8] and in assay [6] was inactive.

Regarding `c1c[nH]cn1`, the compound was called inactive in [1], in assay [2], in assay [7], in assay [19], in [4] and in assay [5]. The outcome in assay [6] was inactive.

Consider `COc1ccc2nc(N)sc2c1`, for which the compound was called inactive in assay [9], in assay [10], in assay [11], in assay [12], in [13] and in assay [14]. Moreover, the compound was classed as inactive in [15], in assay [16], in [17] and in assay [2].

With `S=C(NC1CCCCC1)NC1CCCCC1`, the result in [9], in assay [10], in assay [12], in [13], in assay [14] and in [15] was inactive. Also, the compound was classed as inactive in assay [16] and in [2].

As to `Cc1ccc(N/N=c2\c(=O)cc/c(=N/Nc3ccc(S(=O)(=O)O)cc3)c2=O)c(C)c1`, the outcome in [1], in [3], in assay [18], in assay [5] and in assay [6] was inactive. Moreover, the half-maximal activity concentration (AC50) in assay [20] is 76.6 µM (active).

On to `CCCCCCCC[N+](C)(CCCCCCCC)CCCCCCCC`, for which the call in assay [1] was inactive. For the same compound, the AC50 in [2] is 9.48 µM (active); in assay [20] it was 7.14 µM (active).

For the compound `Cc1ccc(C(C)(C)C)cc1`, the result in assay [1], in assay [2], in [7], in [4], in [5] and in assay [8] was inactive. The result in [6] was inactive.

Regarding `CCCCCCC1(C)CCC(=O)O1` (centres undefined), the outcome in assay [1], in [2], in assay [7], in [19], in assay [4] and in [18] was inactive. Also, in [6], the outcome was inactive.
